# Bioassay records (PubChem)
# Most compounds without a hit are left out; they make up all but 19% or so of the library.
# MCF10A rereplic – DNA re-replication induction in MCF 10a cells; AID 624296; 2.9% of 350,000 active; MCF 10A DNA re-replication, Hoechst nuclear intensity, 48 h; Potency, µM (doses to about 46.1 µM), for the others: at the top dose activity, positive = re-replication, actives largely listed as activators; also: potency is read from the fitted curve at half-maximal effect; % of control where 0% means no effect; nearly all actives have a fitted effect of over 50% in size
# DT40 TDP1 no CPT – qHTS for Inhibitors of human tyrosyl-DNA phosphodiesterase 1 (TDP1): qHTS in cells in absence of CPT | DT40 Tdp1-/- hTDP1 cells, no CPT, ATP luminescence, 48 h | Potency, µM (highest dose often 46.2 µM), for inactives: at the highest dose activity change, negative = growth inhibition, hits mostly inhibitors | 15% of 420,000 active | AID 686978, 2013; also: potency is read from the fitted curve at half-maximal effect; % is scaled to controls: 0 for no effect and ±100 for the full control effect; nearly all actives have a fitted effect of over 55% in size
#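 Camptothecin absent (DMSO only). Human TDP1-complemented DT40 knockout cells, 400 cells/well, 37 °C for minimum 48 hr; ATP measured via CellTiter-Glo, 30 min dark incubation, luminescence.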
# IL-1B inflam inh – blocks inflammasome-driven IL-1 beta release. THP-1 LPS/ATP IL-1B secretion, AlphaLISA, 16 h; active compounds read low. activity change, % at 57.5 µM. 4.7% of 360,000 active; in the data active = activity change below about -50%; inconclusive = mostly about -30% to -49%; also: % is scaled to controls: 0 for no effect and ±100 for the full control effect
#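 Secreted IL-1B measured by AlphaLISA bead assay after 16 h compound exposure of THP-1 cells; compounds (final up to 57.5 uM) added 1 h before LPS (250 ng/mL) and ATP (1.25 mM) stimulation; lower signal means less secretion.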
# DT40 TDP1 CPT – DT40-hTDP1 cell growth loss with CPT | Potency, µM (highest dose often 46.2 µM), without a hit: at the top dose activity change, negative = growth inhibition, actives largely listed as inhibitors | 12% of 420,000 active | AID 686979 | chicken DT40 Tdp1-/-;hTDP1 cells + 20 nM CPT, ATP luminescence, 48 h; also: potency is read from the fitted curve at half-maximal effect; % is scaled to controls: 0 for no effect and ±100 for the full control effect; nearly all actives have a fitted effect of over 55% in size
#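 Chicken DT40 Tdp1-/- cells stably complemented with human TDP1 were seeded at 400 cells/well in medium containing 20 nM camptothecin, exposed to pin-transferred compounds, and grown at 37 °C for at least 48 hr. Viability was read as ATP luminescence.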
# SW480 rerep – induces DNA re-replication in SW480 colon adenocarcinoma cells. SW480 DNA re-replication, Hoechst DNA content imaging, 48 h. Potency, µM (top dose mostly 46.1 µM), for the others: at the top dose re-replication activation, usual class: activators. 1.8% of 340,000 active. AID 624297; also: potency is read from the fitted curve at half-maximal effect; % of control where 0% means no effect; nearly all actives have a fitted effect of over 55% in size
#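 Per well, 250 cells were exposed to pinned compound for 48 hr. Nuclear DNA was visualised with Hoechst (40 min, 37 C) and total object intensity recorded by fluorescence scanning.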
# Chronic BCR inh – inhibitors of chronic active B-cell receptor signaling. ABC-DLBCL IkBa-CBG/CBR reporter, luminescence ratio, 4 h. AID 493014. 0.05% of 340,000 active. Potency, µM (doses to about 46.1 µM), for the others: at the top dose activity change, negative = inhibition, actives largely listed as inhibitors; active = well fitted inhibition curve with a large enough effect in the signal ratio, with a control signal flat, not every such curve was filed as active; inconclusive = small, poorly fitted or top-dose-only effect, or effect the other way, or a change in a side signal; the % refers to the signal ratio;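 also: potency is read from the fitted curve at half-maximal effect; plate controls were basal doxycycline-induced cells for no effect and cells given 10 µM MG132 for full effect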
#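 Concentration-response series (up to 46 uM) were applied to TMD8 dual-reporter cells for 4 h at 37C with doxycycline. Green/red ratio, after filter-overlap correction, defined %Activity; red signal alone was normalised to basal cells and zero luminescence.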
# * hit, by the source's call; ? = inconclusive; nt = no result given; [ ] = dose if it differs, or a comment. Unless noted, calls follow the shape of the dose curve; as a rule, active = well fitted curve in the direction sought with a large enough effect; inconclusive = small, poorly fitted or top-dose-only effect, or another doubt; inactive = no such curve, though single readings can be large; an effect the other way counts as inactive or inconclusive.
SMILES,MCF10A rereplic,DT40 TDP1 no CPT,IL-1B inflam inh,DT40 TDP1 CPT,SW480 rerep,Chronic BCR inh
CC(NC(=O)C(c1ccccc1)c1ccccc1)c1ccccc1 (centres undefined),1%,0%,?,1%,-1%,nt
CCOC(=O)c1cc(-c2ccc(F)cc2)n(CCC(=O)NCc2ccccc2OC)c1C,nt,?,nt,?,nt,-2%
CCCCn1cc2c(c1-c1ccc(Cl)cc1)c(=O)n(C)c(=O)n2C,nt,15µM*,nt,?,nt,nt
CCC(c1nc2ccccc2[nH]1)N(CCCn1ccnc1)C(=O)c1ccc(C(F)(F)F)cc1 (centres undefined),nt,-20%,-1,?,nt,nt
Cc1ccc(NC(=S)NNc2ccc([N+](=O)[O-])cc2S(=O)(=O)Nc2ccccc2C(=O)O)cc1C,?,?,-11,?,-3%,11%
CC(C)Oc1ccc(CN2CCC2(C)C(=O)Nc2cccc3cccnc23)cc1 (centres undefined),nt,?,-21,18µM*,nt,nt
C/C(=N\NC(=O)c1ccc2c(c1)OCO2)c1ccco1,3%,-25%,13,8%,-6%,?
O=C(COc1ccc(-c2ccccc2)cc1)N1CCN(S(=O)(=O)Cc2ccccc2)CC1,1%,15µM*,22,23µM*,?,?
COc1ccc(CCCc2nnc(SCC(=O)Nc3ccc(F)cc3)o2)cc1C,nt,-17%,nt,-13%,nt,nt
COc1ccc(N(C)C(=O)c2nn(-c3ccc(C)cc3)c(=O)n(C)c2=O)c(OC)c1,nt,-9%,nt,0%,nt,nt
COc1cc(CNC(=O)c2cc(-c3ccc(F)cc3OC)n[nH]2)cc(OC)c1,nt,-10%,0,-20%,nt,nt
COc1ccccc1CCn1cnc2c3cc(C)ccc3n(C)c2c1=O,10%,12µM*,-26,18µM*,16%,?
COc1ccc(C(=O)CSc2nnc(-c3cccs3)n2-c2ccccc2)cc1,?,-23%,-8,-27%,-5%,?
N#C/C(=C\c1ccc(F)cc1)C(=O)Nc1ccccn1,5%,-44%,58,5%,4.1µM*,?
COc1ccc(NC(=O)CSc2nc(-c3ccc(OC)cc3)[nH]c2-c2ccc(F)cc2)cc1,nt,-2%,nt,-7%,nt,nt
O=C(Nc1ccccc1)c1cc(-c2ccccc2Cl)no1,18%,16µM*,5,16µM*,29%,?
COC(=O)c1c(N2C(=O)[C@H]3[C@@H](C2=O)[C@]2(C(=O)Nc4ccc(C)cc42)N2CCC[C@@H]32)sc(C)c1C,nt,nt,nt,nt,nt,-5%
CCOCCCNc1ncnc2onc(C)c12,nt,?,nt,-18%,nt,nt
C/C=C(\C)C(=O)N1CC2(CC(c3cccc(NC(=O)CC(c4ccccc4)c4ccccc4)c3)=NO2)C[C@H]1C(N)=O (some centres undefined),nt,nt,nt,nt,nt,-2%
CCOC(=O)Cn1nnnc1CN(Cc1cccs1)Cc1cc2cc(C)cc(C)c2[nH]c1=O,9%,15µM*,53,21µM*,9%,?
Cc1c2c(n3c(nc4ccccc43)c1C#N)N(c1ccccc1)CC2,5%,nt,nt,nt,10%,?
CC1(C)CN(c2ccccc2)N(Cc2ccc(F)cc2)C1=O,19%,9.2µM*,16,9.2µM*,3%,-1%
Cc1ccc(NC(=S)NC(=O)c2cccs2)cc1F,14%,7.3µM*,4,-108%,-6%,-22%
CC(C)N1CCC(C)(C(=O)Nc2ccc(Cl)c(Cl)c2)C1 (centres undefined),nt,?,-2,?,nt,nt
C[C@H]1CN([C@@H](C)CO)C(=O)c2cc(Br)cnc2O[C@H]1CN(C)C(=O)C1CC1,nt,15%,20,6%,nt,nt
SMILES,MCF10A rereplic,DT40 TDP1 no CPT,IL-1B inflam inh,DT40 TDP1 CPT,SW480 rerep,Chronic BCR inh
CCOc1ccc(S(=O)(=O)c2cn(C)c3cc(OC)c(OC)cc3c2=O)cc1,0%,16%,4,-8%,2%,11%
COCCNC(=O)CN(C(=O)CCC(=O)Nc1ccccn1)c1ccc(C)cc1C,-4%,20%,16,1%,-14%,0%
COc1cccc(/C=N/Nc2nc(Nc3ccccc3)nc(-n3nc(C)cc3C)n2)c1O,15µM*,0.58µM*,0,0.82µM*,5.8µM*,?
CN(CCc1ccccc1)C(c1ccnc2ccccc12)c1nnnn1-c1ccc2c(c1)OCCO2 (centres undefined),nt,16µM*,-4,?,nt,nt
CC(C)Nc1nc(Nc2ccc(C(N)=O)cc2)c2sccc2n1,nt,?,22,26µM*,nt,nt
Cc1ccc(NC(=O)Cc2csc(-c3ccccc3)n2)cc1F,2%,?,-80*,7%,9%,?
CCOc1ccc(N(C)S(=O)(=O)c2ccc3[nH]cc(C(=O)NCC(OC)OC)c(=O)c3c2)cc1,16%,26µM*,5,?,-1%,-1%
COc1ccc(CN(C)C(=O)COC(=O)c2cc([N+](=O)[O-])ccc2N2CCCC2)c(OC)c1OC,13%,21µM*,-21,?,2%,-7%
Nc1ccc(S(=O)(=O)c2ccc(NC(=O)c3cccnc3)cc2)cc1,-2%,2%,?,-28%,10%,nt
COc1ccc(/C=C2\SC(=S)N(CC(=O)N(C)C3CCS(=O)(=O)C3)C2=O)cc1 (centres undefined),21µM*,6%,?,-19%,?,?
COc1cccc(-c2ccc3ncnc(N4CCNCC4)c3c2)c1,nt,-29%,nt,?,nt,nt
COc1ccc(Cn2c(N)c(C#N)c3nc4ccccc4nc32)cc1,7.3µM*,?,8,?,9.2µM*,0%
CC1(C)CC(=O)C(N=Nc2ccc(C(F)(F)F)cc2[N+](=O)[O-])=C(O)C1,-2%,23µM*,nt,29µM*,-14%,-1%
O=C(Nc1nc2c(F)cccc2s1)c1ccc([N+](=O)[O-])o1,?,16µM*,-12,13µM*,?,?
CC(=O)N1CCC(C(=O)N2c3ccccc3N=C(c3ccc4c(c3)OCO4)C2C(=O)Nc2c(C)cccc2C)CC1 (centres undefined),nt,?,44,?,nt,nt
COC(=O)c1ccc(Cl)c(NC(=O)NC23CC4CC(CC(C4)C2)C3)c1,8%,18µM*,-14,23µM*,?,-1%
Cc1cc(OCC(=O)Nc2ccc(Br)cc2)cc2c1C(=O)CC(C)(C)O2,?,23µM*,-81*,29µM*,?,?
CCCCC(=O)Nc1ccc(C(=O)OCc2cc(=O)n3ccsc3n2)cc1,nt,16µM*,nt,?,nt,nt
